Results as given in publication PMC5540273 (PLoS ONE, 2017).
Values joined by “and” are separate entries in the source; they are usually repeats but may differ in a detail not shown here. Identical values can stand only once. Like-named read-outs stand apart in the source and are kept apart here.

How the values were obtained:
PAK4 = details: concentration: 1 μM, replicates: in singlicate; n = 1
PAK6 = details: concentration: 1 μM, replicates: in singlicate, n = 1
PAK7 = details: concentration: 1 μM, replicates: in singlicate, n = 1
PCTK1 = test system: T1, PCTK1; details: concentration: 1 μM, replicates: in singlicate, n = 1
T1 construct: gene CDK16

PCTK2 = test system: T2, PCTK2; details: concentration: 1 μM, replicates: in singlicate, n = 1
T2 construct: gene CDK17

PCTK3 = test system: T3, PCTK3; details: concentration: 1 μM, replicates: in singlicate; n = 1
T3 construct: gene CDK18

PDGFRA = details: concentration: 1 μM, replicates: in singlicate; n = 1
PDGFRB = details: concentration: 1 μM, replicates: in singlicate, n = 1
PDPK1 = details: concentration: 1 μM, replicates: in singlicate; n = 1
PFTAIRE2 = details: concentration: 1 μM, replicates: in singlicate, n = 1
PFTK1 = test system: T4, PFTK1; details: concentration: 1 μM, replicates: in singlicate, n = 1
T4 construct: gene CDK14

PHKG1 = details: concentration: 1 μM, replicates: in singlicate; n = 1
PHKG2 = details: concentration: 1 μM, replicates: in singlicate, n = 1
PIK3C2B = details: concentration: 1 μM, replicates: in singlicate; n = 1
PIK3C2G = details: concentration: 1 μM, replicates: in singlicate, n = 1
PIK3CA = details: concentration: 1 μM, replicates: in singlicate; n = 1
PIK3CB = details: concentration: 1 μM, replicates: in singlicate; n = 1
PIK3CD = details: concentration: 1 μM, replicates: in singlicate, n = 1
PIK3CG = details: concentration: 1 μM, replicates: in singlicate; n = 1
PIK4CB = test system: T5, PIK4CB; details: concentration: 1 μM, replicates: in singlicate, n = 1
T5 construct: gene PI4KB
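Further: KINOMEscan kinase panel screen.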

## O=C1Cc2cc(Nc3nc(NCc4cccc(S(=O)(=O)C(F)(F)F)c4)ncc3C(F)(F)F)ccc2N1
PAK4
  %Inh: 100%
PAK6
  %Inh: 0%
PAK7
  %Inh: 0%
PCTK1
  %Inh: 19%
PCTK2
  %Inh: 0%
PCTK3
  %Inh: 1%
PDGFRA
  %Inh: 0%
PDGFRB
  %Inh: 16%
PDPK1
  %Inh: 0%
PFTAIRE2
  %Inh: 0%
PFTK1
  %Inh: 0%
PHKG1
  %Inh: 3%
PHKG2
  %Inh: 0%
PIK3C2B
  %Inh: 0%
PIK3C2G
  %Inh: 0%
PIK3CA
  %Inh: 0%
PIK3CB
  %Inh: 0%
PIK3CD
  %Inh: 13%
PIK3CG
  %Inh: 8%
PIK4CB
  %Inh: 4%

## N#Cc1c(N2CCOCC2)sc(-c2ccn[nH]2)c1-c1ccc(Cl)cc1
PAK4
  %Inh: 15%
PAK6
  %Inh: 29%
PAK7
  %Inh: 0%
PCTK1
  %Inh: 0%
PCTK2
  %Inh: 0%
PCTK3
  %Inh: 7%
PDGFRA
  %Inh: 3%
PDGFRB
  %Inh: 12%
PDPK1
  %Inh: 0%
PFTAIRE2
  %Inh: 0%
PFTK1
  %Inh: 19%
PHKG1
  %Inh: 9%
PHKG2
  %Inh: 0%
PIK3C2B
  %Inh: 31%
PIK3C2G
  %Inh: 37%
PIK3CA
  %Inh: 90%
PIK3CB
  %Inh: 97%
PIK3CD
  %Inh: 46%
PIK3CG
  %Inh: 20%
PIK4CB
  %Inh: 16%

## COc1ccc(Nc2nccc(N3CCC(NC(=O)Nc4cc(C)ccc4C)C3)n2)cc1 (centres unmarked) [GSK1379741]
PAK4
  %Inh: 0%
PAK6
  %Inh: 0%
PAK7
  %Inh: 0%
PCTK1
  %Inh: 3%
PCTK2
  %Inh: 9%
PCTK3
  %Inh: 6%
PDGFRA
  %Inh: 0%
PDGFRB
  %Inh: 2%
PDPK1
  %Inh: 0%
PFTAIRE2
  %Inh: 13%
PFTK1
  %Inh: 2%
PHKG1
  %Inh: 0%
PHKG2
  %Inh: 0%
PIK3C2B
  %Inh: 0%
PIK3C2G
  %Inh: 0%
PIK3CA
  %Inh: 0%
PIK3CB
  %Inh: 0%
PIK3CD
  %Inh: 0%
PIK3CG
  %Inh: 0%
PIK4CB
  %Inh: 23%

## O=C(NCCNc1ccnc(Nc2ccc(F)cc2)n1)c1cc2ccccc2s1 [GSK1379874]
PAK4
  %Inh: 0%
PAK6
  %Inh: 0%
PAK7
  %Inh: 0%
PCTK1
  %Inh: 0%
PCTK2
  %Inh: 0%
PCTK3
  %Inh: 0%
PDGFRA
  %Inh: 0%
PDGFRB
  %Inh: 26%
PDPK1
  %Inh: 0%
PFTAIRE2
  %Inh: 17%
PFTK1
  %Inh: 0%
PHKG1
  %Inh: 0%
PHKG2
  %Inh: 0%
PIK3C2B
  %Inh: 0%
PIK3C2G
  %Inh: 0%
PIK3CA
  %Inh: 0%
PIK3CB
  %Inh: 0%
PIK3CD
  %Inh: 0%
PIK3CG
  %Inh: 0%
PIK4CB
  %Inh: 0%

## COc1cc(Nc2nccc(N3CCC(NC(=O)c4cccc(NC(C)=O)c4)C3)n2)cc(OC)c1OC (centres unmarked) [GSK1379754]
PAK4
  %Inh: 0%
PAK6
  %Inh: 0%
PAK7
  %Inh: 0%
PCTK1
  %Inh: 4%
PCTK2
  %Inh: 0%
PCTK3
  %Inh: 20%
PDGFRA
  %Inh: 0%
PDGFRB
  %Inh: 54%
PDPK1
  %Inh: 30%
PFTAIRE2
  %Inh: 18%
PFTK1
  %Inh: 18%
PHKG1
  %Inh: 7%
PHKG2
  %Inh: 3%
PIK3C2B
  %Inh: 100%
PIK3C2G
  %Inh: 0%
PIK3CA
  %Inh: 99.9%
PIK3CB
  %Inh: 0%
PIK3CD
  %Inh: 0%
PIK3CG
  %Inh: 99.9%
PIK4CB
  %Inh: 0%

## CC(C)(CN)c1nc(-c2ccc(Cl)c(O)c2)c(-c2ccncc2)[nH]1.O=C(O)C(F)(F)F [SB-477794]
PAK4
  %Inh: 0%
PAK6; 1 µM
  %Inh: 10% and 0%
PAK7; 1 µM
  %Inh: 21% and 25%
PCTK1; 1 µM
  %Inh: 4% and 0%
PCTK2; 1 µM
  %Inh: 99.7% and 0%
PCTK3
  %Inh: 0%
PDGFRA
  %Inh: 59%
PDGFRB; 1 µM
  %Inh: 99.5% and 98.1%
PDPK1
  %Inh: 0%
PFTAIRE2; 1 µM
  %Inh: 14% and 7%
PFTK1; 1 µM
  %Inh: 6% and 3%
PHKG1
  %Inh: 0%
PHKG2; 1 µM
  %Inh: 12% and 0%
PIK3C2B
  %Inh: 0%
PIK3C2G; 1 µM
  %Inh: 0% and 5%
PIK3CA
  %Inh: 0%
PIK3CB
  %Inh: 0%
PIK3CD; 1 µM
  %Inh: 20% and 5%
PIK3CG
  %Inh: 0%
PIK4CB; 1 µM
  %Inh: 25% and 0%

## NS(=O)(=O)c1cccc(-c2ccc3ncc(N4CCOCC4)nc3c2)c1 [GSK1535721]
PAK4
  %Inh: 5%
PAK6
  %Inh: 0%
PAK7
  %Inh: 26%
PCTK1
  %Inh: 0%
PCTK2
  %Inh: 18%
PCTK3
  %Inh: 0%
PDGFRA
  %Inh: 21%
PDGFRB
  %Inh: 21%
PDPK1
  %Inh: 0%
PFTAIRE2
  %Inh: 5%
PFTK1
  %Inh: 24%
PHKG1
  %Inh: 0%
PHKG2
  %Inh: 41%
PIK3C2B
  %Inh: 0%
PIK3C2G
  %Inh: 14%
PIK3CA
  %Inh: 13%
PIK3CB
  %Inh: 12%
PIK3CD
  %Inh: 34%
PIK3CG
  %Inh: 29%
PIK4CB
  %Inh: 81%

## O=C(Nc1cccc(-c2nn3ncccc3c2-c2ccnc(Nc3cccc(C(F)(F)F)c3)n2)c1)c1c(F)cccc1F [GSK299495]
PAK4
  %Inh: 0%
PAK6
  %Inh: 0%
PAK7
  %Inh: 0%
PCTK1
  %Inh: 6%
PCTK2
  %Inh: 0%
PCTK3
  %Inh: 23%
PDGFRA
  %Inh: 0%
PDGFRB
  %Inh: 99.7%
PDPK1
  %Inh: 0%
PFTAIRE2
  %Inh: 0%
PFTK1
  %Inh: 11%
PHKG1
  %Inh: 0%
PHKG2
  %Inh: 0%
PIK3C2B
  %Inh: 0%
PIK3C2G
  %Inh: 0%
PIK3CA
  %Inh: 0%
PIK3CB
  %Inh: 0%
PIK3CD
  %Inh: 25%
PIK3CG
  %Inh: 0%
PIK4CB
  %Inh: 0%

## O=C(Nc1n[nH]c2cc(-c3cccc(F)c3)ccc12)C1CC1 [SB-735464]
PAK4
  %Inh: 0%
PAK6
  %Inh: 0%
PAK7
  %Inh: 0%
PCTK1
  %Inh: 5%
PCTK2
  %Inh: 6%
PCTK3
  %Inh: 0%
PDGFRA
  %Inh: 42%
PDGFRB
  %Inh: 67%
PDPK1
  %Inh: 0%
PFTAIRE2
  %Inh: 26%
PFTK1
  %Inh: 3%
PHKG1
  %Inh: 0%
PHKG2
  %Inh: 0%
PIK3C2B
  %Inh: 19%
PIK3C2G
  %Inh: 20%
PIK3CA
  %Inh: 0%
PIK3CB
  %Inh: 4%
PIK3CD
  %Inh: 14%
PIK3CG
  %Inh: 16%
PIK4CB
  %Inh: 18%

## O=c1cc(N2CCOCC2)nc2n(Cc3cccc(C(F)(F)F)c3)ccn12 [GSK2297543]
PAK4
  %Inh: 0%
PAK6
  %Inh: 0%
PAK7
  %Inh: 0%
PCTK1
  %Inh: 6%
PCTK2
  %Inh: 0%
PCTK3
  %Inh: 1%
PDGFRA
  %Inh: 11%
PDGFRB
  %Inh: 22%
PDPK1
  %Inh: 0%
PFTAIRE2
  %Inh: 17%
PFTK1
  %Inh: 12%
PHKG1
  %Inh: 0%
PHKG2
  %Inh: 4%
PIK3C2B
  %Inh: 0%
PIK3C2G
  %Inh: 0%
PIK3CA
  %Inh: 0%
PIK3CB
  %Inh: 96.5%
PIK3CD
  %Inh: 28%
PIK3CG
  %Inh: 8%
PIK4CB
  %Inh: 0%
